From PubChem BioAssay (NCI)
Values joined by “and” are separate entries in the source; they are usually repeats but may differ in a detail not shown here. Equal values may be shown once. About 83,000 compounds went through this panel and 20% of them were active in at least one assay; those are over-represented in the sample as a whole.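 Cells were grown in 96-well plates and exposed to the test compound at a single concentration for 48 hours; results are reported as percent growth, with values below 10 considered active.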 Active and inactive are the calls of the source.

How the values were obtained:
Experiment in all cases: NCI-60 one-dose screen, 48 h (100 = growth as untreated, 0 = no growth, -100 = all killed)
NCI-H23 lung = test system: NCI-H23 lung
NCI-H226 lung = test system: NCI-H226 lung
NCI-H322M lung = test system: NCI-H322M lung
HOP-62 NSCLC = test system: HOP-62 NSCLC
NCI-H460 lung = test system: NCI-H460 lung
HOP-92 NSCLC = test system: HOP-92 NSCLC
NCI-H522 lung = test system: NCI-H522 lung
A549/ATCC NSCLC = test system: A549/ATCC NSCLC
786-0 renal = test system: 786-0 renal
COLO 205 colon = test system: COLO 205 colon

O=C(Nc1ccc([N+](=O)[O-])cc1Cl)c1cc(Cl)ccc1O was tested, and the growth (NCI-H23 lung; 10 µM unless noted) was -37.1% (active) and -43.6% (active), the growth (NCI-H226 lung; 10 µM unless noted) was -11.4% (active) and -4.59% (active) and the growth (NCI-H322M lung; 10 µM unless noted) was -0.032% (active) and -21.1% (active). For the same molecule, the growth (HOP-62 NSCLC; 10 µM unless noted) was 4.95% (active) and 9.98% (active), the growth (NCI-H460 lung; 10 µM unless noted) was 0.171% (active) and -3.23% (active) and the growth (HOP-92 NSCLC; 10 µM unless noted) was -24.7% (active) and -11.7% (active). For the same molecule, the growth (NCI-H522 lung; 10 µM unless noted) was -34.6% (active) and -12.1% (active), the growth (A549/ATCC NSCLC; 10 µM unless noted) was 2.95% (active) and 18.5% (inactive) and the growth (786-0 renal; 10 µM unless noted) was -34.7% (active) and -36.2% (active). The growth (COLO 205 colon; 10 µM unless noted) was -65.9% (active) and -43.8% (active).
For CC1(C)OB(c2ccc(Cn3cc(F)c(=O)[nH]c3=O)cc2)OC1(C)C, the growth (NCI-H23 lung; 10 µM) was 94.9% (inactive), the growth (NCI-H23 lung; 50 µM) was 68.3% (inactive) and the growth (NCI-H226 lung; 10 µM) was 96.9% (inactive). For the same molecule, the growth (NCI-H226 lung; 50 µM) was 64% (inactive), the growth (NCI-H322M lung; 10 µM) was 102% (inactive) and the growth (NCI-H322M lung; 50 µM) was 86.4% (inactive). For the same molecule, the growth (HOP-62 NSCLC; 10 µM) was 104% (inactive), the growth (HOP-62 NSCLC; 50 µM) was 63.9% (inactive) and the growth (NCI-H460 lung; 10 µM) was 106% (inactive). The growth (NCI-H460 lung; 50 µM) was 34.2% (inactive), the growth (HOP-92 NSCLC; 10 µM) was 98.3% (inactive) and the growth (HOP-92 NSCLC; 50 µM) was 33.2% (inactive). The growth (NCI-H522 lung; 10 µM) was 91% (inactive), the growth (NCI-H522 lung; 50 µM) was 10.3% (inactive) and the growth (A549/ATCC NSCLC; 10 µM) was 98.9% (inactive). For the same molecule, the growth (A549/ATCC NSCLC; 50 µM) was 75.8% (inactive), the growth (786-0 renal; 10 µM) was 105% (inactive) and the growth (786-0 renal; 50 µM) was 81.4% (inactive). The growth (COLO 205 colon; 10 µM) was 120% (inactive) and the growth (COLO 205 colon; 50 µM) was 36.4% (inactive).
With CC(=O)c1ccc2c(c1)N(CCCN1CCN(CCO)CC1)c1ccccc1S2 the growth (NCI-H23 lung; 10 µM unless noted) was 98.1% (inactive) and 55.9% (inactive), the growth (NCI-H226 lung; 10 µM unless noted) was 84.5% (inactive) and 68.2% (inactive) and the growth (NCI-H322M lung; 10 µM unless noted) was 98.8% (inactive) and 46.9% (inactive). For the same molecule, the growth (HOP-62 NSCLC; 10 µM unless noted) was 90.7% (inactive) and 43.1% (inactive), the growth (NCI-H460 lung; 10 µM unless noted) was 101% (inactive) and -11.3% (active) and the growth (HOP-92 NSCLC; 10 µM unless noted) was -3.7% (active). For the same molecule, the growth (NCI-H522 lung; 10 µM unless noted) was 67.3% (inactive) and 35.3% (inactive), the growth (A549/ATCC NSCLC; 10 µM unless noted) was 45.5% (inactive) and the growth (786-0 renal; 10 µM unless noted) was 85.9% (inactive) and -18.4% (active). For the same molecule, the growth (COLO 205 colon; 10 µM unless noted) was 134% (inactive) and -82.8% (active).
In the case of CC(CN=Cc1ccccc1O)N=Cc1ccccc1O (stereo not given), the growth (NCI-H23 lung; 10 µM unless noted) is reported as 101% (inactive) and 102% (inactive), the growth (NCI-H226 lung; 10 µM unless noted) is reported as 92.6% (inactive) and 91.4% (inactive) and the growth (NCI-H322M lung; 10 µM unless noted) is reported as 79.2% (inactive) and 113% (inactive). For the same molecule, the growth (HOP-62 NSCLC; 10 µM unless noted) was 98.9% (inactive) and 104% (inactive), the growth (NCI-H460 lung; 10 µM unless noted) was 107% (inactive) and 100% (inactive) and the growth (HOP-92 NSCLC; 10 µM unless noted) was 85.4% (inactive). For the same molecule, the growth (NCI-H522 lung; 10 µM unless noted) was 75.7% (inactive) and 106% (inactive), the growth (A549/ATCC NSCLC; 10 µM unless noted) was 107% (inactive) and 117% (inactive) and the growth (786-0 renal; 10 µM unless noted) was 104% (inactive) and 109% (inactive). For the same molecule, the growth (COLO 205 colon; 10 µM unless noted) was 98.5% (inactive).
With CCc1ccccc1-n1c(N)c(C#N)c(-c2ccc(OC)c(OC)c2)c(C#N)c1=O the growth (NCI-H23 lung; 10 µM) was 105% (inactive), the growth (NCI-H23 lung; 100 µM) was 29.3% (inactive) and the growth (NCI-H226 lung; 10 µM) was 109% (inactive). The growth (NCI-H226 lung; 100 µM) was 8% (active), the growth (NCI-H322M lung; 10 µM) was 108% (inactive) and the growth (NCI-H322M lung; 100 µM) was 39.5% (inactive). For the same molecule, the growth (HOP-62 NSCLC; 10 µM) was 95.2% (inactive), the growth (HOP-62 NSCLC; 100 µM) was -28.6% (active) and the growth (NCI-H460 lung; 10 µM) was 121% (inactive). The growth (NCI-H460 lung; 100 µM) was 30.1% (inactive), the growth (HOP-92 NSCLC; 10 µM) was 126% (inactive) and the growth (HOP-92 NSCLC; 100 µM) was -34.6% (active). For the same molecule, the growth (NCI-H522 lung; 10 µM) was 105% (inactive), the growth (NCI-H522 lung; 100 µM) was -8.58% (active) and the growth (A549/ATCC NSCLC; 10 µM) was 106% (inactive). The growth (A549/ATCC NSCLC; 100 µM) was 79.9% (inactive), the growth (786-0 renal; 10 µM) was 107% (inactive) and the growth (786-0 renal; 100 µM) was -9.15% (active). The growth (COLO 205 colon; 10 µM) was 138% (inactive) and the growth (COLO 205 colon; 100 µM) was 115% (inactive).
With CCCCCCCCCCCCCCCc1ccc(Cl)c(O)c1Cl (tested in a mixture with another compound) the growth (NCI-H23 lung; 0.25 µM) was 19.1% (inactive), the growth (NCI-H23 lung; 10 µM) was 88.8% (inactive) and the growth (NCI-H226 lung; 0.25 µM) was 5.35% (active). For the same molecule, the growth (NCI-H226 lung; 10 µM) was 93.6% (inactive), the growth (NCI-H322M lung; 0.25 µM) was 61.5% (inactive) and the growth (NCI-H322M lung; 10 µM) was 107% (inactive). The growth (HOP-62 NSCLC; 0.25 µM) was 19% (inactive), the growth (HOP-62 NSCLC; 10 µM) was 97.5% (inactive) and the growth (NCI-H460 lung; 0.25 µM) was 5.78% (active). For the same molecule, the growth (NCI-H460 lung; 10 µM) was 104% (inactive), the growth (HOP-92 NSCLC; 0.25 µM) was 17.5% (inactive) and the growth (HOP-92 NSCLC; 10 µM) was 105% (inactive). For the same molecule, the growth (NCI-H522 lung; 0.25 µM) was 12.1% (inactive), the growth (NCI-H522 lung; 10 µM) was 83.1% (inactive) and the growth (A549/ATCC NSCLC; 0.25 µM) was 38.5% (inactive). The growth (A549/ATCC NSCLC; 10 µM) was 71.9% (inactive), the growth (786-0 renal; 0.25 µM) was 15.6% (inactive) and the growth (786-0 renal; 10 µM) was 107% (inactive). For the same molecule, the growth (COLO 205 colon; 0.25 µM) was 49.3% (inactive) and the growth (COLO 205 colon; 10 µM) was 114% (inactive).
